Measured values: ChEMBL document CHEMBL1157539, “Thousands of chemical starting points for antimalarial lead identification” (Nature, 2010)

What was measured:
Assay type in all cases: functional
Plasmodium falciparum [1] = assay: GSK_TCMDC: Inhibition of Plasmodium falciparum 3D7 in whole red blood cells, using parasite LDH activity as an index of growth. Test compounds present at 2uM
Plasmodium falciparum [2] = assay: GSK_TCMDC: Inhibition of Plasmodium falciparum Dd2 in whole red blood cells, using parasite LDH activity as an index of growth. Test compounds present at 2uM
HepG2 = assay: GSK_TCMDC: Percent inhibition of human HepG2 cell line. Test compounds present at 10uM.

SMILES	Inhibition (Plasmodium falciparum [1]) [%]	Inhibition (Plasmodium falciparum [2]) [%]	Inhibition (HepG2) [%]
O=C(Cn1c(CCc2cccc(F)c2F)cc(=O)c2cccnc21)N(CCn1ccnc1)Cc1ccc(-c2ccc(C(F)(F)F)cc2)cc1	99	62	39
CCNc1cc(C)nc(Nc2ccc(NS(=O)(=O)c3ccccc3)cc2)n1	100	54	41
N=C(N)Nc1nc(-c2cccc(NC(=O)NCC(c3ccccc3)c3ccccc3)c2)cs1	100	87	0
N#Cc1ccc(-c2ccc(C(=O)NCCCCN3CCC(c4nc5ccccc5[nH]4)CC3)cc2)cc1	92	13	43
Oc1cc(Nc2ccnc3cc(-c4ccc(CN5CCCCC5)o4)ccc23)c(Cl)cc1F	100	81	30
N#Cc1ccc(CN2CCCN(Cc3cccc(NC(=O)c4ccc(Cl)c(Cl)c4)c3)CC2)cc1.O=C(O)C(F)(F)F	95	10	19
CCNc1cc(C)nc(Nc2ccccc2)n1	92	8	16
CNC(=O)C1Cc2c([nH]c3ccc(Br)cc23)C2(CCN(CCc3ccccc3)CC2)N1 (centres undefined)	100	60	15
Nc1ncc(-c2ccc3ncccc3c2)c(N)n1.O=C(O)C(F)(F)F	97	0	55
CC(C)N1CCC(N(Cc2ccc(-c3ccc(C(F)(F)F)cc3)cc2)C(=O)Cn2c(CCc3cccc(F)c3F)cc(=O)c3ccccc32)CC1.O=C(O)C(O)C(O)C(=O)O	99	73	50
CCN(CC)CCNC(=O)c1ccc(NC(=O)c2ccc(-c3cc(NC(=O)CC4CCCC4)ccc3C)cc2)cc1	99	95	12
Cc1cnc(N2CCN(CC3CCN(C)CC3)CC2)nc1Oc1ccc(-n2ccnc2)cc1.O=C(O)C(F)(F)F	99	66	9
CCc1n[nH]c(C(=O)NC2CCN(CC3(c4ccc(OC)cc4)CCCCC3)CC2)c1C	90	90	2
CNC(=O)C1Cc2c([nH]c3cc(Br)ccc23)C2(CCN(CCc3ccccc3)CC2)N1 (centres undefined)	100	31	10
Cc1ccc(NC(=O)Nc2ccc(I)c(OCCN(C)C)c2)cc1Cl	98	22	11
Cc1ccc(C(=O)Nc2cccc([N+](=O)[O-])c2)cc1S(=O)(=O)N1CC(C)CC(C)C1 (centres undefined)	100	42	24
CC(=O)Nc1ccc(C(=O)N2CCN(c3ccnc4cc(Cl)ccc34)CC2)cc1.O=C(O)C(F)(F)F	93	43	2
Cl.OCCNc1nc(Nc2ccccc2)nc2ccccc12	93	61	5
Cc1cccc(C)c1OC(=O)CSc1nnc(-c2ccccc2O)o1	97	0	11
CCCCCCc1cc2cc(-c3nc(-c4ccc(OC)cc4)cs3)c(=O)oc2cc1O	97	93	45
Cc1cccc2nc(-c3ccc(-c4cccc(CNCc5cccc(N)c5)c4)cc3)[nH]c12.O=C(O)C(F)(F)F	100	87	0
Cc1noc(C)c1-c1cccc(CNCc2ccc(-c3ccc(-c4nc5cc(C(F)(F)F)ccc5[nH]4)s3)cc2)c1.O=C(O)C(F)(F)F	100	99	54
CC(C)C[C@H](NC(=O)c1cc2ccccc2s1)C(=O)N[C@H]1CCN(Cc2ccc(OC3CCN(C)C3)c(Cl)c2)C1.O=C(O)C(F)(F)F (some centres undefined)	97	65	68
COc1ccc(C2CCN(C#N)C2)cc1OC1CCCC1 (centres undefined)	100	97	9
OCc1ccc2nc3c(cc2c1)-c1cccc2cccc-3c12	96	0	16
COc1ccc(C2CC(c3cccs3)=NN2C(=O)CNc2cccc(C#N)c2)cc1OC (centres undefined)	87	35	8
CCCCNC(=O)[C@H](Cc1ccccc1)NC(=O)c1ccc(O)c(-c2ccc(Cl)c(Cl)c2)c1	98	97	0
C(=N\Nc1nccc2sc(-c3cccnc3)cc12)/c1ccncc1	100	94	65
